# Source: PubChem
# Shown are actives, neighbours in structure and some others; about 2.7% of the full set was active somewhere.
# MsrA inh: inhibits bovine methionine sulfoxide reductase A | purified bovine MsrA, absorbance read-out | inhibition, % at 15.5 µM | 0.75% of 360,000 active | AID 651718; in the data active = inhibition above about 4.5%
# rCAG binder: binds r(CAG) RNA repeats; r(CAG) RNA repeat, TO-PRO-1 dye displacement fluorescence; inhibition, % at 3 µM; 1.3% of 370,000 active;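 active = inhibition above the plate cutoff, the mean of all test compounds on that plate plus 3 SD, cut at about 35% in these data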;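 note: higher means more dye released from RNA so lower well fluorescence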
# NadD inh: blocks S. aureus nicotinate mononucleotide adenylyltransferase | inhibition, % at 20 µM | AID 602399 | purified NadD enzyme, colorimetric absorbance read-out | 0.78% of 360,000 active; in the data active = inhibition above about 26%
# MsrA act: activates bovine MsrA enzyme; purified bovine MsrA, absorbance read-out; activation, % at 10.6 µM; 0.3% of 360,000 active; AID 602163; in the data active = activation above about 7.5%
# rCAG binder conf: r(CAG) RNA repeat binding, confirmation; shares compounds with rCAG binder; TO-PRO-1 dye displacement fluorescence; inhibition, % at 3 µM; 70% of 4,300 active; AID 652065;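 active = inhibition above a per-plate cutoff, the mean inhibition of sample wells plus 3 SD, cut at about 35% in these data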;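 note: loss of TO-PRO-1 fluorescence as compound displaces dye from 1x1 AA loop RNA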
# DNA CAG counter: DNA CAG dye complex inhibition counter-screen; 94% of 4,300 active; inhibition, % at 3 µM; d(CAG) DNA oligo TO-PRO-1 dye displacement, fluorescence; shares compounds with rCAG binder; AID 652068;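 active = inhibition above its plate's cutoff, the mean test-well inhibition plus 3 SD, cut at about 4.8% in these data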;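 note: hits displace the dye from DNA and so lower well fluorescence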
# Hits are given with their value; n = inactive; x = no result shown.
SMILES,MsrA inh,rCAG binder,NadD inh,MsrA act,rCAG binder conf,DNA CAG counter
Cn1cccc1/C=C1/C(=O)NC(=S)N(Cc2ccc(F)cc2)C1=O,n,74,45,n,51,30
Cc1nn(Cc2ccccc2)c(C)c1C(=O)O,n,n,n,n,x,x
C=CCN1C(=O)NC(=O)/C(=C/c2cccn2C)C1=O,n,n,n,n,x,x
CC1=C(O)C(=O)C=C2C1=CC=C1C2(C)CCC2(C)C3CC(C)(C(=O)O)CCC3(C)CCC12C (stereo not given),n,50,47,n,41,9.5
Cn1cccc1/C=C1/C(=O)NC(=O)N(Cc2ccc(F)cc2)C1=O,n,41,n,n,n,n
O=C(O)c1ccccc1-c1ccc(C=C2C(=O)N(c3ccccc3)C(=S)N(c3ccccc3)C2=O)o1,n,57,n,n,61,26
COc1ccc(CN2C(=O)NC(=O)/C(=C/c3cc(OC)c(OC)c(OC)c3)C2=O)cc1,n,n,n,n,x,x
CCOC(=O)[C@]12Cc3ccc4ccccc4c3[C@H]1N(Cc1ccccc1)C(=O)c1ccccc12,n,n,n,n,x,x
Cn1cccc1/C=C1\C(=O)NC(=O)N(Cc2ccccc2)C1=O,n,40,n,n,n,n
Cn1cccc1/C=C1/C(=O)NC(=O)N(Cc2ccccc2)C1=O,n,49,n,n,n,n
